This assay can be described thus: NCI Yeast Anticancer Drug Screen. Data for the rad18 strain (AID 177). The settings on record: S. cerevisiae rad18 mutant growth inhibition, stronger effect = higher value. How it is done: Growth inhibition of yeast strains with defined genetic alterations is measured as a screen for potential anti-cancer activity. Selected strains with alterations in DNA damage repair or cell cycle control were exposed to compounds and growth inhibition was measured relative to vehicle treated controls. The strain used in this assay is rad18

Compounds without any hit were thinned out: in the full panel of roughly 79,000, 15% have a hit. Unmarked numbers belong to inactive results. Calls of active or inactive are those of the source. No stated cut-off is given here; in the data, active means growth inhibition above about 70%; inactive means the rest.

For `OB(O)c1ccccc1C#Cc1ccccc1B(O)O`, the growth inhibition is -4% (at 1.2 µM); 0% (at 3.7 µM); 8% (at 11.0 µM); 40% (at 33.0 µM); 95% (active) (at 100.0 µM).
The matching figures for `CCOC(=O)c1csc(Br)n1`: -1%, -3%, 1%, -4% and -14%.
Taken in the same sequence, the figures for `Cc1cccc(/C=N\NC(=S)N2CCCCC2)n1` were -7%, 92% (active), 97% (active), 98% (active) and 98% (active).
Taken in the same sequence, the figures for `COc1cc(N(C)C)ccc1/C=C\c1ccnc2ccccc12` were -4%, -2%, -1%, 9% and 14%.
As for `C/C(=N\NC(=S)NNC(=S)N(C)c1ccccc1)c1ccccn1`, the growth inhibition by setting is: (at 1.2 µM) 16%; (at 3.7 µM) 31%; (at 11.0 µM) 98% (active); (at 33.0 µM) 98% (active); (at 100.0 µM) 83% (active).
Turning to `CCC(=O)N(c1ccccc1)C(C)CN1CCC(O)(c2cccc(C(F)(F)F)c2)CC1` (stereo not given), the growth inhibition reads like this: (at 1.2 µM) 3%; (at 3.7 µM) 9%; (at 11.0 µM) 25%; (at 33.0 µM) 31%; (at 100.0 µM) 69%.
On to `CC(=O)O[C@H]1C(=O)[C@@]2(C)[C@H]([C@H](OC(=O)c3ccccc3)[C@]3(O)C[C@H](OC(=O)[C@H](O)[C@@H](NC(=O)c4ccccc4)c4ccccc4)C(C)=C1C3(C)C)[C@]1(OC(C)=O)CO[C@@H]1C[C@@H]2O`, for which the growth inhibition (at 1.2 µM) was -5%; the growth inhibition (at 3.7 µM) was -1%; the growth inhibition (at 11.0 µM) is 1%; the growth inhibition (at 33.0 µM) was 2%; the growth inhibition (at 100.0 µM) was 0%.
Turning to `N#C/C(=C/c1c(Cl)cccc1Cl)C(N)=O`, the growth inhibition reads like this: (at 1.2 µM) -19%; (at 3.7 µM) -11%; (at 11.0 µM) 6%; (at 33.0 µM) 81% (active); (at 100.0 µM) 97% (active).
